# Screening results from PubChem BioAssay.
# An excerpt weighted towards active compounds, which were near 0.79% of everything screened.
# RE007 growth inh = less growth of the S. pombe RE007 Vpr strain; S. pombe RE007 Vpr strain, BacTiter-Glo ATP luminescence, 24 h; Potency, µM (series often up to 92.2 µM), for inactives: at the top dose activity change, negative = less growth, actives largely listed as inhibitors; actives 0.21% (n = 360,000); AID 651644; active = well fitted falling curve with a large enough effect; inconclusive = small, poorly fitted or top-dose-only effect; inactive = no such curve, though single readings can be large or run the other way; note: nearly all actives have a fitted effect of over 50% in size
#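 Fission yeast strain RE007, carrying one chromosomally integrated HIV-1 vpr copy, was seeded at OD 0.01 in PMG+AL medium with 23 nL pinned compound. After 24 h at 30 °C and 99% humidity, viability was read by BacTiter-Glo luminescence.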
# AmpC inh no detg = AmpC beta-lactamase inhibition without detergent; P00811; Potency, µM (titrated, usually from 57.1 µM), for the others: at the top dose activity change, negative = inhibition, actives largely listed as inhibitors; actives 0.52% (n = 330,000); AmpC nitrocefin hydrolysis, absorbance 480 nm, 0.0001% Triton;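 note: plate controls were no compound for no effect and no enzyme for full effect; nearly all actives have a fitted effect of over 20% in size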
# Target sequence (P00811 whole entry, looked up): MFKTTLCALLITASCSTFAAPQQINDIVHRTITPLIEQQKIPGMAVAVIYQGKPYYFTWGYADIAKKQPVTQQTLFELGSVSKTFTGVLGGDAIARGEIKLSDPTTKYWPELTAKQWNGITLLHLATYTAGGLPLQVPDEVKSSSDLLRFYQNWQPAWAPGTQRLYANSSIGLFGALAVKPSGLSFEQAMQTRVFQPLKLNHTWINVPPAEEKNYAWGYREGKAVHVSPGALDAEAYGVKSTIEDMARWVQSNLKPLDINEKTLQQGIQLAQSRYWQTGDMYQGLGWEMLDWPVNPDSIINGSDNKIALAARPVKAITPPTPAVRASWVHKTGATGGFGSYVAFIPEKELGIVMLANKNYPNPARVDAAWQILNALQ
#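 20 mM phosphate pH 7.0 + 0.01% (detergent screen) or 0.0001% Triton X-100; 5.3 nM AmpC reagent; cpd preinc 15 min RT; nitrocefin (800 uM stock) to start; A480 q20 s × 4 min; Activity was normalised to no-enzyme and no-compound control wells.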
# AmpC detergent = blocks E. coli AmpC beta-lactamase in detergent assay | AmpC hydrolysis of nitrocefin, absorbance 480 nm, 0.01% Triton | Potency, µM (titrated, usually from 114 µM), inactives show top-dose activity change, negative = inhibition, usual class: inhibitors | actives 0.041% (n = 370,000) | AID 485294;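 note: 0% = no-compound wells and -100% = no-enzyme wells; nearly all actives have a fitted effect of over 25% in size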
#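 20 mM phosphate pH 7.0 + 0.01% (detergent screen) or 0.0001% Triton X-100; 5.3 nM AmpC reagent; cpd preinc 15 min RT; nitrocefin (800 uM stock) to start; A480 q20 s × 4 min; Activity was normalised to no-enzyme and no-compound control wells.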
# AMA1-RON2 inh = disrupts binding of P. falciparum AMA1 to RON2; AlphaScreen AMA1-biotinylated RON2 peptide binding; Potency, µM (series often up to 58.2 µM), for inactives: at the top dose activity change, negative = inhibition, hits mostly inhibitors; actives 0.2% (n = 360,000); AID 720542;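 note: 0% = vehicle wells and -100% = peptide control; nearly all actives have a fitted effect of over 45% in size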
#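 AMA1 (3D7) with his tag at 25 nM final met compounds first, then biotinylated RON2 peptide at 25 nM; detection used donor plus acceptor beads, 10 µg/mL apiece, read by AlphaScreen after 30 min at room temperature.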
# Numbers without * were called inactive; ? = inconclusive; · = no result shown; [ ] = dose if it differs, or a comment. Unless noted, calls come from the whole dose curve; as a rule, active = well fitted curve in the direction sought with a large enough effect; inconclusive = small, poorly fitted or top-dose-only effect, or another doubt; inactive = no such curve, though single readings can be large; an effect the other way counts as inactive or inconclusive. Unless noted, % is set by controls: 0 for no effect and ±100 for the full control effect; potency is the fitted concentration of half-maximal effect.
SMILES,RE007 growth inh,AmpC inh no detg,AmpC detergent,AMA1-RON2 inh
O=C(c1ccc2nc(N3CCCCC3)sc2c1)N1CCN(Cc2ccc3c(c2)OCO3)CC1,18.2%,31.6µM*,?,?
CC(=O)c1ccc(NC(=O)COC(=O)c2ccccc2N=Nc2ccc(N(C)C)cc2)cc1,-23.9%,13.5%,-0.3%,11.2µM*
COc1cc(CN(C(=O)c2ccccc2[N+](=O)[O-])c2ccccn2)cc(OC)c1OC,·,·,24.5%,·
COc1ccccc1CNC(c1ccccc1)c1ccccc1,0.2%,-4.5%,-3.5%,18.9%
CC(=O)N1/C(=C/c2ccc(N(C)C)cc2)C(=O)c2ccccc21,3.6%,-8.1%,-14.3%,28.2µM*
COC(=O)C1=C(C)N(Cc2ccc(C)cc2)C(=O)/C1=C\c1ccc(O)c(OC)c1,9.8%,-32.5%,?,?
CC(=O)N1c2c(cc(Br)cc2S(=O)(=O)NCc2ccccc2Cl)CC1C (configuration not stated),·,·,8.5%,·
CN(C)c1ccc(CNCCC(Cc2ccccc2)c2ccco2)cc1 (configuration not stated),-20.7%,4.9%,0.4%,15.8µM*
CCC(=O)N1c2ccccc2CC1C(=O)NCCCN1CCN(c2cc(C)ccc2C)CC1 (configuration not stated),·,·,13.1%,·
CC(C)(C)C(=O)Nc1nc2c(s1)COc1ccccc1-2,-12.2%,0.708µM*,?,4.2%
O=C(O)CCCNc1cc(N2CCN(C3CCCCC3)CC2)c2noc3c2c1C(=O)c1ccccc1-3,·,·,9.3%,·
Cc1ccc(N=Nc2cc(C)ccc2N)cc1,-25.6%,-42.9%,-6.1%,31.6µM*
COc1ccc2c(C)c(CC(=O)NCCc3ccc(Cl)cc3)c(=O)oc2c1C,·,·,9.6%,·
COc1ccc(N=C2NC(=O)/C(=C\c3ccco3)S2)cc1,-20.9%,-40.4%,4.9%,-10.6%
O=C(CCSc1ccccc1)Nc1nc2c(s1)COc1ccccc1-2,14.5%,3.16µM*,?,55.8%
O=C(O)C1Nc2c(C(=O)N3CCOCC3)cccc2C2C=CCC12 (configuration not stated),20.4%,-18.8%,?,-11.3%
CCc1ccc(CN2CCc3nc(Nc4ccccc4)ncc3C2)cc1,·,·,-9.8%,·
O=C(N/N=C/c1ccc([N+](=O)[O-])o1)C(O)c1ccccc1 (configuration not stated),4.6%,-5.6%,8.3%,34.3%
c1ccc(CNCCC(Cc2ccccc2)c2ccco2)cc1 (configuration not stated),8.7%,0.2%,2.8%,-8.2%
Oc1ccccc1C=NNC(=S)NC1CC2C=CC1C2 (configuration not stated),-26.7%,·,·,85.7%
CCCCCCCCOC(=O)c1ccc(N)cc1,28.2µM*,-9.1%,?,22.2%
CC1=C(C(=O)Nc2ccc(C)cc2C)C(c2ccccc2)n2ncc(C(=O)Nc3ccccc3)c2N1 (configuration not stated),·,·,8.9%,·
O=C(Nc1nc(-c2cc3ccccc3o2)cs1)c1ccc(S(=O)(=O)N2CCCC2)cc1,8.4%,17.8µM*,-6.7%,15.0%
Cc1cccc(OCC(=O)Nc2c(C)ccc3nsnc23)c1C,·,·,-0.3%,·
CC1CC(C)CC(C)C(O)C(C#N)=CC=CCC(C2CCCC2C(=O)O)OC(=O)CC(O)C(C)C1 (configuration not stated),6.31µM*,·,·,12.2%
SMILES,RE007 growth inh,AmpC inh no detg,AmpC detergent,AMA1-RON2 inh
C=CCN1C=C/C(=C\C=C(C#N)C#N)c2ccccc21,-16.5%,-14.5%,-15.1%,14.1µM*
COc1ccc(Oc2nc(SC)nc3ccccc23)cc1,-1.6%,0.159µM*,0.8%,13.9%
COc1ccccc1N1CCN(/N=C/C=C\c2ccccc2[N+](=O)[O-])CC1,3.5%,35.3%,-4.0%,20µM*
COc1cccc(NC(=O)CN2C(=O)CSc3ccc(S(=O)(=O)N4CCCC4)cc32)c1,·,·,2.0%,·
O=C(O)CCNc1cc(N2CCN(C(=O)c3ccco3)CC2)c2noc3c2c1C(=O)c1ccccc1-3,-15.8%,166.5%,-0.6%,31.6µM*
COc1cc(C)c(NC(c2ccccc2)c2ccccc2)cc1OC,8.5%,-6.4%,-5.5%,35.5µM*
CCOC(=O)c1c(-c2ccccc2)nc2ccccn12,17.8µM*,-5.2%,-10.2%,-2.5%
O=C(CCN1CCc2ccccc2C1)c1ccc2c(c1)OCCO2,7.94µM*,14.2%,-2.2%,-7.3%
CCN(CC)C(=O)c1ccc2c(c1)C1C=CCC1C(C(=O)O)N2 (configuration not stated),·,-17.8%,-4.6%,12.6µM*
CCOC(=O)N1CCN(C(=O)c2ccc3nc(N4CCCCC4)sc3c2)CC1,18.3%,79.1%,-2.7%,-19.5%
O=C(NNc1nc(-c2ccccc2)cs1)c1cccs1,25.3%,8.91µM*,-1.8%,50.0%
COC(=O)c1ccc(NC(=O)CN2C(=O)CC(c3ccccc3)Sc3ccccc32)cc1 (configuration not stated),·,·,2.3%,·
COc1ccccc1NC(=O)c1ccc(NS(=O)(=O)c2cccc3cccnc23)cc1,0.3%,7.94µM*,-3.0%,-19.1%
Cc1cccn2c(N)c(-c3ccccc3)nc12,1.6%,-21.5%,-11.0%,9.9%
CC(C)c1ccc(NC(=O)CSc2nc(=O)[nH]c3c2CCCC3)cc1,-19.3%,35.5µM*,-14.8%,-5.9%
O=C(CCN1CCCC1Cc1ccccc1)c1ccc2c(c1)OCCO2 (configuration not stated),25.1µM*,·,3.1%,-7.3%
CCC(C)NC(=O)c1sc2ncccc2c1-n1c(C)ccc1C (configuration not stated),·,·,-5.7%,·
CCCCOC(=O)c1ccc(O)cc1,19.6%,-20.1%,-8.6%,-1.9%
CN(C)c1ccc(N=Nc2ccccc2C(=O)OCC(=O)N(C)c2ccccc2)cc1,0.2%,8.1%,-11.5%,14.1µM*
COc1ccc(CCNC(=O)CSc2nc3ccccc3nc2Cc2ccc(C)cc2)cc1OC,·,·,-4.9%,·
Fc1ccccc1C1CC(c2ccco2)=Nc2ccccc2S1 (configuration not stated),25.1µM*,-23.0%,11.2%,-6.8%
COc1ccc(CNC(=O)c2cnn(-c3ccc(C)cc3)c2-n2cccc2)cc1OC,·,·,-6.4%,·
CC1CCCCC1NS(=O)(=O)c1ccc(S(=O)(=O)N2CCN(CCC#N)CC2)cc1 (configuration not stated),-14.4%,44.7µM*,?,17.8%
O=C1c2cccc3c([N+](=O)[O-])ccc(c23)C(=O)N1c1ccc(Cl)cn1,?,-11.1%,-13.1%,0.0%
COc1ccc(OC)c(NC(=O)CC(=O)Nc2ccc3nc4n(c(=O)c3c2)CCCCC4)c1,·,·,15.4%,·
O=C1NC(=Nc2ccc(O)cc2)S/C1=C\C=C\c1ccco1,3.4%,17.8µM*,1.8%,-10.5%
COc1ccc(Br)cc1CNC(=O)C1COc2ccccc2C1 (configuration not stated),·,·,-1.5%,·
COc1cc2cc(CNc3ccc(C)cc3)c(=O)n(CC(=O)Nc3ccc(C(C)C)cc3)c2cc1OC,·,·,16.3%,·
CC1CCCC(C)N1/N=C/C=C/c1ccccc1[N+](=O)[O-] (configuration not stated),-20.3%,-14.2%[11.4 µM],-11.3%,15.8µM*
